Screening data deposited in PubChem by National Center for Advancing Translational Sciences (NCATS).
VP16 counter: counter-screen for ROR gamma inhibitors: Gal4-VP16 reporter. Drosophila S2 Gal4-VP16 UAS-luciferase, luminescence, 20 h. Potency, µM (highest dose often 53.6 µM), inactives show at the highest dose activity, negative = inhibition, most hits filed as inhibitors. 310,000 tested, 3.5% active. AID 2546;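 also: Gal4-VP16 expression switched on by copper sulfate through the metallothionein promoter; nearly all actives have a fitted effect of over 50% in size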
DT40 TDP1 CPT: growth inhibition of DT40 Tdp1-/-;hTDP1 cells with camptothecin (screen for TDP1 inhibitors). Potency, µM (titrated, usually from 46.2 µM), for the others: top-dose activity change, negative = growth inhibition, usual class: inhibitors. 420,000 tested, 12% active. AID 686979. chicken DT40 Tdp1-/-;hTDP1 cells + 20 nM CPT, ATP luminescence, 48 h; also: nearly all actives have a fitted effect of over 55% in size
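Chicken DT40 Tdp1-/- cells complemented with human TDP1, 400 cells/well, exposed to compounds plus 20 nM camptothecin for at least 48 h at 37 C; viability read as ATP content by CellTiter-Glo luminescence.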
TDP1 block: blocks human tyrosyl-DNA phosphodiesterase 1 | Q9NUW8 | recombinant TDP1, AlphaScreen DNA substrate cleavage | Potency, µM (highest dose often 130 µM), inactives show top-dose activity change, negative = inhibition, most hits filed as inhibitors | 350,000 tested, 0.28% active | AID 485290; also: nearly all actives have a fitted effect of over 40% in size
Target sequence (Q9NUW8 whole entry, looked up): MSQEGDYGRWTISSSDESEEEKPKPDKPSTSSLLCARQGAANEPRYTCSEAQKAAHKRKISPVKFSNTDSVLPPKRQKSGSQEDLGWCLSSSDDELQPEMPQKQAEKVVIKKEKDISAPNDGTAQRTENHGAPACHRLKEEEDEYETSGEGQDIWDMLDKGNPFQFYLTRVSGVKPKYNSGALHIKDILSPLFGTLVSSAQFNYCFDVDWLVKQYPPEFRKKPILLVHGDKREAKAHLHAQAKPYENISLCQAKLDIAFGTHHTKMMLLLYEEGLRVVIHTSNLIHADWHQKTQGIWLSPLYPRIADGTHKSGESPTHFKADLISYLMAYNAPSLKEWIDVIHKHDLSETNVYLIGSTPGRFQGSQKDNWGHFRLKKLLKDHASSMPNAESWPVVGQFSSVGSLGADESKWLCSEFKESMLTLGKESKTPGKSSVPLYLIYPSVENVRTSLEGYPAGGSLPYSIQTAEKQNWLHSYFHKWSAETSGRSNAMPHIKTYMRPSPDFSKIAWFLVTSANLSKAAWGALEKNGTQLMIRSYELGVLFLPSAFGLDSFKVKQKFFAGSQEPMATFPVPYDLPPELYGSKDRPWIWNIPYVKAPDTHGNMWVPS
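Steps: enzyme plus compound, 15 min RT; add biotin/phosphotyrosine-FITC oligonucleotide (15 nM final), react 5 min; add donor/acceptor beads (10 ug/ml final), 10 min; read AlphaScreen. Tdp1 at 1 nM final.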
RORg inh: blocks mouse ROR gamma transcriptional activity | P51450 | Drosophila S2 Gal4-RORgamma UAS-luciferase reporter, 20 h | Potency, µM (doses to about 53.6 µM), for the others: at the top dose activity change, negative = inhibition, most hits filed as inhibitors | 310,000 tested, 5.4% active | AID 2551; also: nearly all actives have a fitted effect of over 60% in size
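Stable Schneider cell line, Gal4 DNA-binding domain fused to ROR gamma, UAS-luciferase. Cmpd 1 hr RT → CuSO4 700 uM final → 20 hr RT → luciferase reagent 10 min → luminescence.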
DT40 TDP1 no CPT: qHTS for Inhibitors of human tyrosyl-DNA phosphodiesterase 1 (TDP1): qHTS in cells in absence of CPT | DT40 Tdp1-/- hTDP1 cells, no CPT, ATP luminescence, 48 h | 420,000 tested, 15% active | Potency, µM (top dose mostly 46.2 µM), for inactives: at the highest dose activity change, negative = growth inhibition, usual class: inhibitors; also: nearly all actives have a fitted effect of over 55% in size
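A cellular qHTS used chicken DT40 cells lacking endogenous Tdp1 but carrying stably transfected human TDP1. Compounds were applied without camptothecin, and cell growth kinetics were judged by ATP-dependent luminescence after ≥48 hr.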
Starred values were filed as active, the others as inactive; ? = inconclusive; . = not tested or not shown; [ ] = remark or other dose. In the library only some 19% were active in any assay of this set; here they are far more common. Calls follow the shape of the dose curve; as a rule, active = well fitted curve in the direction sought with a large enough effect; inconclusive = small, poorly fitted or top-dose-only effect, or another doubt; inactive = no such curve, though single readings can be large; an effect the other way counts as inactive or inconclusive. % is scaled to controls: 0 for no effect and ±100 for the full control effect; potency is read from the fitted curve at half-maximal effect.

SMILES	VP16 counter	DT40 TDP1 CPT	TDP1 block	RORg inh	DT40 TDP1 no CPT
Clc1ccc(C2CC(c3cccs3)n3ncnc3N2)c(Cl)c1 (stereo not given)	?	?	.	11.2µM*	?
O=C(c1cccc(Cl)c1)N1CCN(C(=O)c2ccccc2F)CC1	-3.6%	-27.9%	3.3%	9.1%	-1.9%
Cc1cc(C)c(S(=O)(=O)N2CCN(C(=O)c3cc(=O)[nH]c4ccccc34)CC2)c(C)c1	.	14.6µM*	2.3%	.	16.4µM*
O=C1CC(SCc2nc3ccccc3[nH]2)C(=O)N1c1ccc(F)cc1 (stereo not given)	?	?	10.9%	?	18.4µM*
O=C(CNc1cccc([N+](=O)[O-])c1)NC(=O)NC1CCCCC1	.	14.6µM*	4.2%	.	?
CCOc1ccc(NC(=O)CSc2nc3c(oc4ccccc43)c(=O)n2-c2ccccc2C)cc1	.	?	2.0%	.	23.1µM*
CCN(CC)S(=O)(=O)c1ccc(N2CCOCC2)c(NC(=O)CNCCc2ccccc2)c1	-4.2%	18.4µM*	0.0%	18.3%	18.4µM*
Cc1nc2cc(-c3cccc(F)c3)nn2c(C)c1CCC(=O)NC1CCCCC1	.	6.6%	3.5%	.	5.4%
COc1ccc(/C=C\c2onc(C)c2S(=O)(=O)N2CCC(C(=O)Nc3cccc(Cl)c3)CC2)cc1	.	6.51µM*	4.7%	.	9.2µM*
COc1ccc(NC(=O)C2(c3ccccc3)CCCC2)cc1	-15.3%	-3.4%	-1.2%	4.5%	?
Cc1ccc(-c2nnc(N3CCN(C(=O)CSc4ncn[nH]4)CC3)c3ccccc23)cc1	0.2%	16.4µM*	7.2%	-6.3%	?
CCNC(=S)NNC(=O)c1ccccc1OC(F)F	?	-5.1%	7.8%	3.98µM*	-4.0%
CCOC(=O)c1c(C)n(C)c2c(C)cc(O)c(OC(=O)CC)c12	-0.4%	7.31µM*	-1.0%	-4.4%	?
COc1ccc(NS(=O)(=O)c2ccc(N3CCCC3)c(NC(=S)Nc3ccc(SC(F)F)cc3)c2)cc1	-2.7%	18.4µM*	10.5%	34.8%	18.4µM*
O=C(CCCCCNC(=O)c1ccccc1)N/N=C/c1ccc(O)cc1O	-15.4%	-19.4%	10.5%	-21.1%	-29.7%
C=CCN1C(=O)CSc2ccc(C(=O)NC(C)c3ccccc3)cc21 (stereo not given)	-1.1%	1.6%	0.8%	5.1%	9.0%
O=C(Nc1ccncc1)c1ccc(NS(=O)(=O)c2cccc(F)c2)cc1	-10.6%	?	2.2%	32.2%	20.6µM*
COc1cccc(CN(C)C(=O)c2[nH]c(C)c(C(C)=O)c2C)c1OC	?	18.4µM*	.	0.9%	11.6µM*
O=C(CSCC(=O)c1ccc([N+](=O)[O-])cc1)c1ccc([N+](=O)[O-])cc1	.	20.6µM*	.	.	?
Clc1ccccc1C1Nc2cccc3cccc(c23)N1	2.6%	?	.	-13.9%	?
Cc1ccc2nc(SCC(=O)NCc3ccco3)c(C)cc2c1	-8.3%	?	3.7%	-3.8%	?
COc1ccc(CC(NC(C)=O)C(=O)NC2CCN(c3nc(C)cc(C)c3C#N)CC2)c(OC)c1 (stereo not given)	-8.8%	1.8%	3.1%	2.5%	-23.7%
CC(C)C(=O)Nc1ccc2c(c1)C(=O)N(CCC(=O)O)C2=O	-9.6%	-9.9%	4.0%	17.6%	29.1µM*
CN(C)S(=O)(=O)c1cccc(-c2csc(=Nc3ccccc3)n2CCCN2CCOCC2)c1	10.3%	?	7.0%	12.9%	?
CN1CCN(C2=Cc3ccc(Cl)cc3Sc3ccc(F)cc32)CC1	-9.7%	23.1µM*	7.7%	12.4%	20.6µM*
SMILES	VP16 counter	DT40 TDP1 CPT	TDP1 block	RORg inh	DT40 TDP1 no CPT
CO[C@H]1COC(=O)C/C=C\[C@@H](C)COC(=O)[C@@H](C)NC(=O)C/C=C\[C@@H]1C	2.9%[10 µM]	.	6.9%[21 µM]	2.1%[10 µM]	.
COCCNC(=O)C1(C)Cc2c(-c3ccc4c(c3)OCO4)ccnc2O1 (stereo not given)	.	11.6µM*	.	.	8.2µM*
CC(C)(C)OC(=O)NCCCC[C@H](NC(=O)c1nc[nH]c1C(=O)N1CCN(c2ccccc2)CC1)C(=O)OC(C)(C)C	?	?	7.1%	12.6µM*	18.4µM*
COc1ccc(NC(=O)Cn2c(=O)n(Cc3ccccc3Cl)c(=O)c3cc(OC)c(OC)cc32)cc1OC	.	3.26µM*	2.5%	.	-25.4%
COc1cc(CNc2ncnc3c2ncn3[C@H]2CN(Cc3ccc(Cl)cc3)C[C@@H](CO)O2)cc(OC)c1OC	.	23.1µM*	.	.	16.4µM*
CC(=O)Oc1ccc(-c2cccc(C(=O)OCC(=O)Nc3ccccc3Oc3ccccc3)c2)cc1	-10.8%	-26.8%	4.2%	-1.5%	18.4µM*
Cc1ccc(S(=O)(=O)N(C)c2cc(S(=O)(=O)N3CCC(C)CC3)c(C)cc2C)cc1	?	?	-5.8%	?	?
COc1ccccc1CNC(=O)CCc1cn(C)c2ccccc12	-0.2%	?	.	30.0%	?
O=c1cc(-c2ccccc2)nc2cc(-c3ccc(F)cc3)[nH]n12	.	7.31µM*	0.9%	.	6.51µM*
CC1(C(=O)NS(=O)(=O)c2ccccc2)CCN1C(=O)Cc1ccccc1Cl (stereo not given)	.	-21.5%	.	.	-9.7%
CN(Cc1ccccc1)C(=S)NC(=O)c1ccc(-c2ccccc2)cc1	0.0891µM*	4.61µM*	2.6%	0.282µM*	4.61µM*
O=S(=O)(Nc1nc2ccccc2s1)c1cnc(Cl)c(Br)c1	0.7%	23.1µM*	3.8%	-1.2%	?
CN=c1scc(C)n1/N=C/c1ccc(O)cc1	2.51µM*	?	5.2%	?	23.1µM*
CCOc1ccc(Nc2sc(C(=O)c3ccc(F)cc3)c(N)c2S(=O)(=O)c2ccc(C)cc2)cc1	.	.	-5.3%	.	.
COc1cccc(OCc2cc(C(=O)N(C)Cc3nc(C)cs3)no2)c1	-12.5%	?	3.6%	26.3%	?
Cc1ccc(C(=O)N(Cc2ccco2)c2ccccn2)cc1	.	-18.4%	4.7%	.	?
CCOC(=O)C1CCN(S(=O)(=O)c2ccc3c(c2)NC(=O)CS3)CC1	?	-8.8%	-0.9%	-17.9%	-1.9%
Cc1cccc(NC(=S)NNC(=O)c2ccccc2OC(F)F)c1	?	23.1µM*	9.8%	?	29.1µM*
Cc1onc(-c2c(F)cccc2Cl)c1C(=O)OCn1nnc2ccccc2c1=O	-5.8%	?	-1.2%	-37.2%	23.1µM*
O=C(NCCC(=O)N1CCCCC1)c1ccccc1Cl	3.2%	-10.7%	4.1%	1.5%	8.1%
CCN(c1ccccc1C)S(=O)(=O)c1ccc(N2CCCCS2(=O)=O)cc1	.	2.0%	-3.8%	.	-26.8%
CNC(=O)COC(=O)c1cc(-c2ccco2)nc2ccccc12	-0.2%	14.6µM*	.	-24.3%	?
Cn1c(-c2ccc(F)cc2)cnc1SCC(=O)N1CCCCC1	?	-23.8%	1.0%	10µM*	-18.0%
